G9a block = blocks human histone lysine methyltransferase G9a. hit rate 8.8% among 350,000. G9a H3K9 monomethylation, AlphaScreen, 2 h. Q96KQ7. Potency, µM (doses to about 102 µM), actives largely listed as inhibitors; also: nearly all actives have a fitted effect of over 75% in size
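Step 1: enzyme (final 20 nM) with compound, 15 min RT. Step 2: substrate peptide 500 nM and SAM 20 uM, 2 h RT. Step 3: anti-H3K9me1 antibody and AlphaScreen beads, 10 min, then plate read.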
JMJD2A Tudor = blocks the human JMJD2A Tudor domain. hit rate 4.4% among 390,000. O75164. AlphaScreen JMJD2A-Tudor / H3K4me3 peptide binding. Potency, µM (top dose mostly 114 µM), most hits filed as inhibitors; also: nearly all actives have a fitted effect of over 50% in size
CtBP-E1A inh = inhibitors of CtBP/E1A interaction | AlphaScreen GST-E1A/His-CtBP binding, 1536-well; active compounds read low | activity change, % (test concentration not listed) | hit rate 0.49% among 340,000 | AID 651724; in the data active = activity change below about -65%; inconclusive = mostly about -30% to -63%
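Homogeneous bead-based format: GST-tagged E1A captured on glutathione donor beads, His-tagged CtBP on nickel acceptor beads; compounds precede bead addition by 2 h at 37 °C.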
Six1-Eya2 inh = blocks human Six1 binding to Eya2; AlphaScreen GST-Six1/His-Eya2 binding, biochemical; active compounds read low; activity change, % (concentration not given with the values); hit rate 0.56% among 360,000; in the data active = activity change below about -65%; inconclusive = mostly about -30% to -63%
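GST-Six1 + His-Eya2 (5X stock: 250/500 nM); Tris pH 8.0, 300 mM NaCl, 0.05% BSA, 0.02% Tween 20; GSH donor/Ni acceptor beads; 1 h 37 °C dark; AlphaScreen readout.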
HP1b binding inh = HP1-beta chromodomain-methylated histone interaction inhibition; AlphaScreen HP1-beta / biotin-H3K9me3 peptide binding; hit rate 0.56% among 390,000; Potency, µM (series often up to 114 µM), actives largely listed as inhibitors; also: nearly all actives have a fitted effect of over 70% in size
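HP1-beta protein (50 nM final) preincubated 30 min at room temperature with biotinylated H3(1-18)K9me3 peptide (50 nM) in PBS pH 7.4, 0.01% Tween-20, then compound added for 30 min. AlphaScreen streptavidin donor/nickel chelate acceptor beads (10 ug/mL final), 30 min dark, luminescence read.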
BAZ2B block = inhibitors of human BAZ2B bromodomain | Q9UIF8 | AlphaScreen BAZ2B-H3K14Ac peptide displacement | Potency, µM (doses to about 114 µM), usual class: inhibitors | hit rate 4.4% among 360,000; also: nearly all actives have a fitted effect of over 60% in size
Target sequence (Q9UIF8 whole entry, looked up): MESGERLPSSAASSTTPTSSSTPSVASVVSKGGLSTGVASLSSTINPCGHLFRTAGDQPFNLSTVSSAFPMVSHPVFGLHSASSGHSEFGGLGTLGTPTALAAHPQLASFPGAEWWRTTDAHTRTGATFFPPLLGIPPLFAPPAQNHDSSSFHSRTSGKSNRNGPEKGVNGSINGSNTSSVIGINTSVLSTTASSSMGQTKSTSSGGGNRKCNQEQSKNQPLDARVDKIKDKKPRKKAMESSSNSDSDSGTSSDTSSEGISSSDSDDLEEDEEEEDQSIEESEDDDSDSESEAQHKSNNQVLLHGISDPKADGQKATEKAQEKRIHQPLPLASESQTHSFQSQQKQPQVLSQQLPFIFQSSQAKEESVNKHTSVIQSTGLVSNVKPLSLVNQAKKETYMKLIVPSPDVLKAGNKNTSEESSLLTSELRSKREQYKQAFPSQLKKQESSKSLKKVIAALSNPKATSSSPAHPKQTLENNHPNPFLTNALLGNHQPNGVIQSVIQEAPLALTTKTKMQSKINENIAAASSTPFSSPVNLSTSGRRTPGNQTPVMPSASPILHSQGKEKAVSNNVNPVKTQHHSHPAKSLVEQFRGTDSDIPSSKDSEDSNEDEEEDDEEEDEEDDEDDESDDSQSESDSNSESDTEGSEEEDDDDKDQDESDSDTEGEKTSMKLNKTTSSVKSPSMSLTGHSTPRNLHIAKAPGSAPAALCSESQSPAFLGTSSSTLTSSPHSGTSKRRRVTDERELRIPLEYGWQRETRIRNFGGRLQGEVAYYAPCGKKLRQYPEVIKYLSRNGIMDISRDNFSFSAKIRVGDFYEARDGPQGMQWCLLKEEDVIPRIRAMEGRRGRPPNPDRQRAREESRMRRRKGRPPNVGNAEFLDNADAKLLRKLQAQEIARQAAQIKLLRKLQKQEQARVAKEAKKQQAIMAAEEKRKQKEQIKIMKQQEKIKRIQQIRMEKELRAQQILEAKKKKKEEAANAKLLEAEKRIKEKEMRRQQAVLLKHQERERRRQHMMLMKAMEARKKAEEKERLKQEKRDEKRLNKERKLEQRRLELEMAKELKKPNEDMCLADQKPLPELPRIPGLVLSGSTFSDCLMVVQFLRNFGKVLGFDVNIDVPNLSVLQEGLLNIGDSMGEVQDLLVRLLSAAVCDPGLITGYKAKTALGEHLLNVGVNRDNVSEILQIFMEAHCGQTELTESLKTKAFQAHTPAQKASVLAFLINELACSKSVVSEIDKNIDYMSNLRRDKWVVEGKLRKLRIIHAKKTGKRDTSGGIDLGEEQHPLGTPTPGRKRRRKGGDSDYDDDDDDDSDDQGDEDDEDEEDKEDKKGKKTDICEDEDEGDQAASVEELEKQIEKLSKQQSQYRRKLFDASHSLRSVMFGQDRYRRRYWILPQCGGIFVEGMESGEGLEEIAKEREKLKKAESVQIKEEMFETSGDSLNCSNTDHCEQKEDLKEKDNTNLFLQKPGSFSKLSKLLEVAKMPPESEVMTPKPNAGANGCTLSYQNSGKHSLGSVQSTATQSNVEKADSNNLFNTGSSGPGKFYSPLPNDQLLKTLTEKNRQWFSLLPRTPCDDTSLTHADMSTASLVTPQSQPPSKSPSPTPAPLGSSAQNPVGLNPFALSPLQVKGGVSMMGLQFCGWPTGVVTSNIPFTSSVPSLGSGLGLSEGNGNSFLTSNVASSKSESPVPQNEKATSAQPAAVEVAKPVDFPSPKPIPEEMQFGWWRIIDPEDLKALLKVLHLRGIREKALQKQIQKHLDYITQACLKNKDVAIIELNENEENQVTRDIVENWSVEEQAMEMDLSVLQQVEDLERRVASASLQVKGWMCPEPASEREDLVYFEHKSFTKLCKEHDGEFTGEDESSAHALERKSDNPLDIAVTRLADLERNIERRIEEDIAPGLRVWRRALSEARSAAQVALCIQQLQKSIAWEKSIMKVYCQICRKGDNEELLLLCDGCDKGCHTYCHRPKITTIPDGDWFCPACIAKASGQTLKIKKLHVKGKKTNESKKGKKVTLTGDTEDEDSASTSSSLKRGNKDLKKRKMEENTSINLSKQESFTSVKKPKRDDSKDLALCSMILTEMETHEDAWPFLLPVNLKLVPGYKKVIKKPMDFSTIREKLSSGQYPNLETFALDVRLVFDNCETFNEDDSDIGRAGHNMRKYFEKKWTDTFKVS
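Multi-concentration screen (max 110 uM) measuring displacement of acetylated histone H3 peptide from BAZ2B by AlphaScreen, using 50 nM protein, 50 nM peptide and 10 ug/mL streptavidin donor plus Ni-chelate acceptor beads.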
Hits are given with their value; [ ] = remark or other dose. An excerpt weighted towards active compounds, which were near 10% of everything screened. Unless noted, calls follow the shape of the dose curve; as a rule, active = well fitted inhibition curve with a large enough effect; inconclusive = small, poorly fitted or top-dose-only effect; inactive = no such curve, though single readings can be large or run the other way.

How did O=C1NCC(c2ccccc2)C1C(=O)N/N=C\c1ccc(-c2cccc(Cl)c2Cl)o1 (stereo not given) do in these assays?
G9a block: 12.6µM; JMJD2A Tudor: inconclusive; CtBP-E1A inh: inactive; Six1-Eya2 inh: inactive; HP1b binding inh: inactive; BAZ2B block: inconclusive

Results for Cc1ccc2cc3cc(C(=O)NCCCN4CCCC4)oc3nc2c1 ?
G9a block: 79µM; JMJD2A Tudor: inconclusive; CtBP-E1A inh: inactive; Six1-Eya2 inh: inactive; HP1b binding inh: inactive; BAZ2B block: inactive

What do the screens show for `O=C1C=C(c2cccc(Cl)c2O)C[C@@H](c2ccc(Cl)cc2)C1`?
G9a block: inactive[2.33 µM]; JMJD2A Tudor: inactive; CtBP-E1A inh: inactive; Six1-Eya2 inh: inactive; HP1b binding inh: inactive; BAZ2B block: inconclusive

How did Cc1cccc(NC(=O)CSCC(=O)Nc2ccccc2N2CCCC2)c1 do in these assays?
G9a block: inconclusive; JMJD2A Tudor: inconclusive; CtBP-E1A inh: inactive; Six1-Eya2 inh: inactive; HP1b binding inh: inactive; BAZ2B block: 35µM

How did COc1cc(OC)c(OC)cc1/C=N/NC(=O)c1ccc(=O)n(C)c1 do in these assays?
G9a block: inactive; JMJD2A Tudor: inactive; CtBP-E1A inh: inactive; Six1-Eya2 inh: inactive; HP1b binding inh: inactive; BAZ2B block: inactive

Results for COc1cc2cnc(-c3ccccc3)c(-c3cccc(C(F)(F)F)c3)c2cc1OC ?
G9a block: inactive[0.501 µM]; JMJD2A Tudor: inactive; CtBP-E1A inh: inactive; Six1-Eya2 inh: inactive; HP1b binding inh: inactive; BAZ2B block: 56µM

Results for Cc1ccc(OCC(=O)OC2=C(C(=O)c3ccccc3)N(C)S(=O)(=O)c3ccccc32)cc1 ?
G9a block: 20µM; JMJD2A Tudor: inconclusive; HP1b binding inh: inactive; BAZ2B block: inactive

What do the screens show for `O=C(O)c1cc(N/N=C2/CC(c3ccccc3)Oc3ccccc32)ccc1Cl` (stereo not given)?
G9a block: 11µM; JMJD2A Tudor: inconclusive; CtBP-E1A inh: inconclusive; Six1-Eya2 inh: inconclusive; HP1b binding inh: inactive; BAZ2B block: inactive

How did COc1cc(C2NC(=O)NC(C)=C2C(=O)OC2CCCCC2)cc(Cl)c1O (stereo not given) do in these assays?
G9a block: inactive; JMJD2A Tudor: inactive; CtBP-E1A inh: inactive; Six1-Eya2 inh: inactive; HP1b binding inh: inactive; BAZ2B block: inactive

Results for COc1cccc(/C=N/NC(=O)C(=O)NCc2ccco2)c1O ?
G9a block: inactive; JMJD2A Tudor: inconclusive; CtBP-E1A inh: -97.3; Six1-Eya2 inh: -89.3; HP1b binding inh: inactive; BAZ2B block: inactive

Results for O=C(O)c1cccc(-n2cccc2C=C2C(=O)c3ccccc3C2=O)c1 ?
G9a block: 50µM; JMJD2A Tudor: inconclusive; CtBP-E1A inh: inactive; Six1-Eya2 inh: inactive; HP1b binding inh: inactive; BAZ2B block: inconclusive

How did N#C/C(=C(\O)c1cc(Cl)sc1Cl)c1nc2ccccc2[nH]1 do in these assays?
G9a block: inactive; JMJD2A Tudor: inactive; CtBP-E1A inh: inactive; Six1-Eya2 inh: inactive; HP1b binding inh: inactive; BAZ2B block: 70.8µM

Results for COc1ccc(C2/C=C\CN(CC(C)C)CC(=O)N2Cc2cccc(F)c2)cc1 (stereo not given) ?
G9a block: 32µM; JMJD2A Tudor: inactive; CtBP-E1A inh: inactive; Six1-Eya2 inh: inactive; HP1b binding inh: inactive

What do the screens show for `COc1ccc(-n2c(Cc3cccn3C)nnc2SCC(=O)NC2CCCC2)cc1`?
G9a block: inconclusive; JMJD2A Tudor: inconclusive; CtBP-E1A inh: inactive; Six1-Eya2 inh: inactive; HP1b binding inh: inactive; BAZ2B block: inactive

What do the screens show for `CCc1nnc(NCC(=O)N2CCc3ccccc32)s1`?
G9a block: 14µM; JMJD2A Tudor: inactive[11.4 µM]; CtBP-E1A inh: inactive; Six1-Eya2 inh: inactive; HP1b binding inh: inactive; BAZ2B block: inconclusive

How did O=C(O)c1ccc(Cl)c(S(=O)(=O)Nc2ccc3cn[nH]c3c2)c1 do in these assays?
G9a block: 45µM; JMJD2A Tudor: inactive; CtBP-E1A inh: inactive; Six1-Eya2 inh: inactive; HP1b binding inh: inactive; BAZ2B block: inconclusive

Results for C#CCN(C[C@@H]1[C@@H](OC(=O)NCc2ccccc2F)[C@@H](OC(=O)NCc2ccccc2F)Cn2c(=O)ccc(=O)n21)S(=O)(=O)c1ccc(C)cc1 ?
CtBP-E1A inh: inactive; Six1-Eya2 inh: inactive

Results for CCN(CC)S(=O)(=O)c1ccc(C)c(NC(=S)NC2CCCCC2)c1 ?
G9a block: inactive; JMJD2A Tudor: inactive; CtBP-E1A inh: inactive; Six1-Eya2 inh: inactive; HP1b binding inh: inactive; BAZ2B block: inactive

What do the screens show for `CC1=CC(=O)C(C(C)C)=C/C1=N/OC(=O)c1cccc([N+](=O)[O-])c1`?
G9a block: inactive; JMJD2A Tudor: inactive; CtBP-E1A inh: inactive; Six1-Eya2 inh: inactive; HP1b binding inh: inactive; BAZ2B block: inactive

Results for CCOc1cccc(OCCOCCNC(C)(C)C)c1 ?
G9a block: 14µM; JMJD2A Tudor: 22µM; CtBP-E1A inh: inactive; Six1-Eya2 inh: inactive; HP1b binding inh: inactive; BAZ2B block: 45µM

Results for NCCOc1ccccc1-c1ccccc1 ?
G9a block: inactive; JMJD2A Tudor: inactive; CtBP-E1A inh: inactive; Six1-Eya2 inh: inactive; HP1b binding inh: inactive; BAZ2B block: inactive

What do the screens show for `COc1ccc(OC)c(NC(=O)Cc2c(C(=O)O)n(C)c3ccc(C)cc23)c1`?
G9a block: inactive; JMJD2A Tudor: inactive; HP1b binding inh: inactive; BAZ2B block: inactive

Results for NNC(=O)c1cccc(Cn2cc(Br)c([N+](=O)[O-])n2)c1 ?
G9a block: 40µM; JMJD2A Tudor: inactive; CtBP-E1A inh: inactive; Six1-Eya2 inh: inactive; HP1b binding inh: inactive; BAZ2B block: inactive

What do the screens show for `Cc1ccccc1CNS(=O)(=O)c1c(C(=O)N2CCCCC2)c(C)n(C)c1C`?
G9a block: inactive; JMJD2A Tudor: inactive; CtBP-E1A inh: inactive; Six1-Eya2 inh: inactive; HP1b binding inh: inactive; BAZ2B block: inactive

How did O=S(=O)(Nc1nc2ccccc2nc1N1CCN(c2ccccn2)CC1)c1ccc(Cl)cc1 do in these assays?
G9a block: inconclusive; JMJD2A Tudor: inconclusive; CtBP-E1A inh: inactive; Six1-Eya2 inh: inactive; HP1b binding inh: inactive; BAZ2B block: inactive

How did CCOc1ccc(OCCOCCOc2ccccc2Cl)cc1 do in these assays?
G9a block: inactive; JMJD2A Tudor: inactive; CtBP-E1A inh: inactive; Six1-Eya2 inh: inactive; HP1b binding inh: inactive; BAZ2B block: inactive

Results for Cc1cccc(NC(=O)CSc2ncnc3nc[nH]c23)c1C ?
G9a block: 45µM; JMJD2A Tudor: inactive; CtBP-E1A inh: inactive; Six1-Eya2 inh: inactive; HP1b binding inh: inactive; BAZ2B block: inactive

What do the screens show for `Cc1ccc(F)cc1NC(=O)Cn1c(=O)nc(-c2ccccc2F)c2cc(Cl)ccc21`?
G9a block: inactive[12.7 µM]; JMJD2A Tudor: inactive; HP1b binding inh: inactive; BAZ2B block: inactive

Results for O=C(NCc1ccccc1Cl)C1CCN(S(=O)(=O)c2ccc3c(c2)CCCN3C(=O)C2CCC2)CC1 ?
G9a block: inactive; JMJD2A Tudor: inactive; HP1b binding inh: inactive; BAZ2B block: inactive

Results for Cc1oc(-c2ccccc2F)nc1Cn1c(SCc2ccccc2F)nc2ccncc21 ?
G9a block: 13µM; JMJD2A Tudor: inconclusive; HP1b binding inh: inactive; BAZ2B block: inconclusive

How did COc1ccc(N2CCN(C(=O)c3cc(=O)c4cc(C)ccc4o3)CC2)cc1 do in these assays?
G9a block: inactive; JMJD2A Tudor: inactive; CtBP-E1A inh: inactive; Six1-Eya2 inh: inactive; HP1b binding inh: inactive; BAZ2B block: inactive

What do the screens show for `O=C(NCCc1ccc(Cl)cc1)c1ccc(CSCc2ccc(Cl)cc2)o1`?
G9a block: inactive; JMJD2A Tudor: inactive; HP1b binding inh: inactive; BAZ2B block: inactive

Screens deposited in PubChem by National Center for Advancing Translational Sciences (NCATS).
